Assay results taken from publication PMC12350791.

Columns and labels:
Actin, cytoplasmic 1 = Actin, cytoplasmic 1 (UniProt P60709); assay: cross-linking mass spectrometry
[1] = molecular target: DNA replication licensing factor MCM5 (UniProt P33992); assay: cross-linking mass spectrometry
[2] = molecular target: Acidic leucine-rich nuclear phosphoprotein 32 family member B (UniProt Q92688); assay: cross-link between two proteins; cross-linking mass spectrometry
Ankyrin-1 = Ankyrin-1 (UniProt P16157); assay: as above
[3] = molecular target: Centrosomal protein of 85 kDa (UniProt Q6P2H3); assay: as above
[4] = molecular target: Heterogeneous nuclear ribonucleoprotein K (UniProt P61978); assay: as above
Filamin-C = Filamin-C (UniProt Q14315); assay: as above
[5] = molecular target: Heterogeneous nuclear ribonucleoprotein A/B (UniProt Q99729); assay: as above
[6] = molecular target: Heterogeneous nuclear ribonucleoprotein M (UniProt P52272); assay: as above
[7] = molecular target: Leucine--tRNA ligase, cytoplasmic (UniProt Q9P2J5); assay: as above
Plastin-1 = Plastin-1 (UniProt Q14651); assay: as above
[8] = molecular target: Platelet-activating factor acetylhydrolase IB subunit alpha1 (UniProt Q15102); assay: as above
[9] = molecular target: Splicing factor 3B subunit 3 (UniProt Q15393); assay: as above
Tubulin alpha-4A chain = Tubulin alpha-4A chain (UniProt P68366); assay: as above
Tubulin beta-2B chain = Tubulin beta-2B chain (UniProt Q9BVA1); assay: as above
Tubulin beta-4B chain = Tubulin beta-4B chain (UniProt P68371); assay: as above
Zincore component SEPHS1 = Zincore component SEPHS1 (UniProt P49903); assay: as above
[10] = molecular target: Heterogeneous nuclear ribonucleoproteins C1/C2 (UniProt P07910); assay: cross-link between two proteins; affinity purification or IP with mass spectrometry; cross-linking mass spectrometry
[11] = molecular target: Heterogeneous nuclear ribonucleoprotein F (UniProt P52597); assay: as above
[12] = molecular target: RNA binding motif protein, X-linked-like-1 (UniProt Q96E39); assay: as above

Formin-like protein 1, O95466
listed as a hit (Actin, cytoplasmic 1): yes

DNA replication licensing factor MCM4, P33991
listed as a hit [1]: yes

Acidic leucine-rich nuclear phosphoprotein 32 family member A, P39687
listed as a hit [2]: yes

Spectrin alpha chain, erythrocytic 1, P02549
listed as a hit (Ankyrin-1): yes

Heat shock protein HSP 90-beta, P08238
listed as a hit [3]: yes
listed as a hit [4]: yes

Filamin-B, O75369
listed as a hit (Filamin-C): yes

Heterogeneous nuclear ribonucleoprotein A1, P09651
listed as a hit [5]: yes

Matrin-3, P43243
listed as a hit [6]: yes

Isoleucine--tRNA ligase, cytoplasmic, P41252
listed as a hit [7]: yes

Plastin-2, P13796
listed as a hit (Plastin-1): yes

Platelet-activating factor acetylhydrolase IB subunit alpha2, P68402
listed as a hit [8]: yes

Splicing factor 3B subunit 2, Q13435
listed as a hit [9]: yes

Stathmin, P16949
listed as a hit (Tubulin alpha-4A chain): yes

Tubulin alpha-1C chain, Q9BQE3
listed as a hit (Tubulin beta-2B chain): yes

Elongation factor 1-alpha 1, P68104
listed as a hit (Tubulin beta-4B chain): yes

Heterogeneous nuclear ribonucleoprotein D-like, O14979
listed as a hit (Zincore component SEPHS1): yes
listed as a hit [10]: yes

Heterogeneous nuclear ribonucleoproteins C1/C2, P07910
listed as a hit [11]: yes
listed as a hit [12]: yes
